These results are taken from PubChem BioAssay (NCI).

Compounds without any hit were thinned out: in the full panel of roughly 83,000, 20% have a hit.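 Assay: single dose, 48 h. Readout: percent growth (0 = no net growth; negative = cell death). Active: <10.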 Active and inactive are the calls of the source.

The subject of the experiment is HL-60(TB) leukemia. Kind of experiment: NCI-60 one-dose screen, 48 h (100 = growth as untreated, 0 = no growth, -100 = all killed). As to conditions: 10 µM unless noted.
Consider `CCN(CC)CCNC(Cc1ccccc1)c1ccc(OCc2ccccc2)cc1` (stereo not drawn), for which the growth is 46.8% (inactive).

In the case of `COc1ccc(-c2cn(Cc3cc4ccccc4s3)nn2)cc1OCCN1CCCCC1`, the growth was 77% (inactive).

With `O=C1/C(=C\c2cn(-c3nc(N4CCOCC4)nc(N4CCOCC4)n3)c3ccccc23)c2ccccc2N1c1c(Cl)cccc1Cl`, the growth was 64.7% (inactive).

Consider `CCCCCCc1nc2c(c(C)nn2-c2ccccc2)c2c1CCCCC2`, for which the growth was 108% (inactive).

Regarding `CC[C@H](C)[C@@H]1NC(=O)[C@H](Cc2ccc(O)cc2)N(C)C(=O)[C@H](Cc2ccccc2)NC(=O)CN(C)C(=O)[C@@H]2CCCN2C(=O)[C@@H](Cc2ccccc2)N(C)C(=O)[C@H](CC(C)C)NC1=O`, the growth is -24% (active).

Turning to `c1ccc2[nH]c(-c3ccc(OCCCCCOc4ccc(-c5nc6ccccc6[nH]5)cc4)cc3)nc2c1`, the growth is -45.7% (active).

As to `CCCCCCCCCCCCNC(=O)[C@H]1CSC(c2ccc(OC)c(F)c2)N1` (stereo partly drawn), the growth was -70.3% (active).

For `Cc1sc2nc(NCCc3cccs3)[nH]c(=O)c2c1C`, the growth was 102% (inactive).

Regarding `COc1ccc2c(c1)C(c1c[nH]c3ccccc13)(c1c[nH]c3ccccc13)CCO2`, the growth is 41.2% (inactive).

Take `Cc1ccc2c(O)c(O)cc(NC(C)CCCN)c2n1` (stereo not drawn): the growth was 28.3% (inactive).

Take `FC(F)(F)c1cccc(-n2nnc3cnc(Nc4ccc(N5CCCCC5)cc4)nc32)c1`: the growth is 103% (inactive).

In the case of `Fc1ccc(NCc2nnc(-c3ccc(Cl)cc3)o2)cc1`, the growth is 69.5% (inactive).

Regarding `O=C(CC(CC(=O)c1ccccc1)c1ccccc1O)c1ccccc1`, the growth was 96.8% (inactive).
